Screen size: about 290,000 compounds; about 2,200 (0.76%) were called active. The sample holds actives, similar compounds and a random draw of the others, so the mix is not that of the screen. Values without a mark were called inactive. Cut-off read from the data, not from the text of the source: active = inhibition above about 30%; inconclusive = no clear call, values can overlap the other calls; inactive = below that.
Target: Protein RecA (Mycobacterium tuberculosis (strain ATCC 25618 / H37Rv)) (UniProt P9WHJ3)
Sequence (P9WHJ3 whole entry, looked up): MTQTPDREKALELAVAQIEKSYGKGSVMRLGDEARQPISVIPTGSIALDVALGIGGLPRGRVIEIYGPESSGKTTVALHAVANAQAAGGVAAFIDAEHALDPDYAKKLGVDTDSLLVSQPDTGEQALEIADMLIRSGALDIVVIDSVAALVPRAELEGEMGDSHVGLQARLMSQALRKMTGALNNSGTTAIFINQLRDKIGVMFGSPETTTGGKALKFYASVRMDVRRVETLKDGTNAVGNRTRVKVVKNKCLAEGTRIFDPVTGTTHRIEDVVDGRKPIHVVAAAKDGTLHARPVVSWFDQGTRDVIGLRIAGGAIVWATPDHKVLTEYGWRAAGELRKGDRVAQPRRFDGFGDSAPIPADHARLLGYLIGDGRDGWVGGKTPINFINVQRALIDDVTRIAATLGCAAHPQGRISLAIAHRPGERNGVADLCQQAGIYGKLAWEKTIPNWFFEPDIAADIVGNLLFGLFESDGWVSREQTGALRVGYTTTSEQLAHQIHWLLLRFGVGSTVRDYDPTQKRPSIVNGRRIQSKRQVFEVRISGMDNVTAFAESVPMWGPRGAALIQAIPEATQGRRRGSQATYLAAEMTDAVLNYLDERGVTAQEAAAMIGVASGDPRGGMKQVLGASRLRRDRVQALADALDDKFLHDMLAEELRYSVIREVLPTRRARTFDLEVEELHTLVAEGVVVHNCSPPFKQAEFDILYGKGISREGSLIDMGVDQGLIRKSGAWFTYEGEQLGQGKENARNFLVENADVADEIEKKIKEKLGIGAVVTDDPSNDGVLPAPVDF
Assay: Mtb RecA intein splicing inhibitors, primary screen, biochemical, fluorescence, HTS (AID 2221);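 note: 0% = vehicle wells and 100% = reference inhibitor control wells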
Settings: cell-free RecA intein splicing, hits give high values, concentration not given here

Row | Compound | inhibition
1 | COc1ccc(C2C(C#N)=C(N)Oc3n[nH]c(C)c32)cc1CN1CCN(c2ccc(F)cc2)CC1 (stereo not drawn) | 49.8% (active)
2 | Cn1c(=O)c2sccc2n(Cc2ccc(Br)cc2)c1=O | 1.32%
3 | CC(=O)N1CCN(C(=O)C2(NC(=O)Nc3ccc(C)cc3)CCCCC2)CC1 | -0.697%
4 | COc1ccc(-c2nnc(SCC(=O)Nc3cccnc3Cl)n2C)cc1 | -0.381%
5 | CC(=O)c1ccc(NC(=O)c2ccc3c(Cl)c4c(nc3c2)CCCC4)cc1 | -0.115%
6 | NC(=O)C[C@@H]1NC(=O)CNC(=O)c2cc([N+](=O)[O-])cc(I)c2NCCC(C(N)=O)NC1=O (stereo partly drawn) | 1.58%
7 | O=C(Nc1ccccc1-c1nnn(CC(=O)N2CCN(c3ccccc3)CC2)n1)c1cccs1 | 0.619%
8 | O=C(CCS(=O)(=O)c1ccccc1Cl)Nc1ccc(S(=O)(=O)Nc2ncccn2)cc1 | -0.502%
9 | O=S(=O)(O)Oc1c[nH]c2ccccc12 | 75% (active)
10 | O=C(N/N=C/c1c(Cl)[nH]c2ccccc12)c1sc2ccccc2c1Cl | 3.69%
11 | O=C(CCl)Nc1cccc(CP(=O)(c2ccccc2)c2ccccc2)c1 | 35.8% (active)
12 | CC(=O)c1cccc(NC(=O)C2COc3ccccc3O2)c1 (stereo not drawn) | 0.944%
13 | COc1ccc(C(=O)c2c(C)oc3cc([N+](=O)[O-])c(O)c([N+](=O)[O-])c23)cc1 | 8.62%
14 | COC(=O)c1nc(NC(=O)c2ccc(C(C)(C)C)cc2)n[nH]1 | 32.8% (active)
15 | CCN1CCN(C(c2cccnc2)c2cc(Cl)c3cccnc3c2O)CC1 (stereo not drawn) | 70% (active)
16 | CCOc1c(Br)cc(/C=C2\C(=O)N(CCC#N)N=C2C)cc1OC | 89.5% (active)
17 | CCC(C)[C@H](NC(=O)N1CCn2c1nc1ccccc12)C(=O)NCc1ccc(OC)cc1 (stereo partly drawn) | 2.07%
18 | O=C(Oc1cccc(O)c1)C1CCCCC1 | -20.9%
19 | O=C(O)CSc1c2c(nc3cc(C(=O)Nc4cccc(C(F)(F)F)c4)ccc13)CCCC2 | 45.1% (active)
20 | CCCC/C(C)=N/NC(=O)NC1CCCCC1 | -5.59%
21 | CC(C)(C)OC(=O)NC(Cc1ccccc1)C(=O)NC(CSC1CCCCO1)C(=O)NN (stereo not drawn) | -1.13%
22 | O=c1oc2ccccc2c(NC2CCCCC2)c1NS(=O)(=O)c1ccc(Cl)cc1 | -0.796%
23 | Cc1ccc(NC(=O)c2cnc(SCC(=O)NCC3CCCO3)n(C)c2=O)cc1 (stereo not drawn) | 35.1% (active)
24 | ClC1(Cl)CC1CSc1ncn[nH]1 (stereo not drawn) | -0.379%

Row | Compound | inhibition
25 | Cn1c2ccccc2n2c(=O)c(=O)n(CC(=O)c3ccc(F)cc3)nc12 | -7.28%
26 | Cc1nc2ccccn2c(=O)c1NC(=O)c1cccs1 | -0.75%
27 | CC(=O)C12CC(C)=C(C)CC1CC1C3CCC4=CC(=O)CCC4(C)C3CCC12C (stereo not drawn) | 36% (active)
28 | COc1ccc(-n2nnnc2CNC(=O)c2ccc3ccccc3c2)cc1 | -1.28%
29 | CC1CC(C)(C)CC2(C1)NC(=O)N(CC(=O)Nc1nccs1)C2=O (stereo not drawn) | -1.2%
30 | CCOC(=O)c1ccc(Nc2cc3ccccc3c(=O)[nH]2)cc1 | 62.4% (active)
31 | COC(=O)N(NC(=O)C(O)(C(C)C)C(C)C)c1ccccc1 | -3.28%
32 | O=C(Cc1ccccc1)Nc1cccc(NC(=O)c2ccccc2)c1 | -3.56%
33 | Cc1ccc(OCCCn2c(=O)oc3ccccc32)cc1 | 2.53%
34 | CCOC(=O)N1CCN(C(c2cccnc2)c2ccc3cccnc3c2O)CC1 (stereo not drawn) | 9.76%
35 | Cc1nc(-c2ccccc2)sc1C1(C)CC(c2cccnc2)=NO1 (stereo not drawn) | 1.29%
36 | C=CCn1c(SCC(=O)NCC2CCCO2)nc2sc(C)c(C)c2c1=O (stereo not drawn) | 0.158%
37 | Brc1ccc(-c2n(-c3ccccn3)c3ccccc3[n+]2-c2ccccn2)cc1 | 6.87%
38 | COc1ccc(S(=O)(=O)/N=C2\C=C(NS(=O)(=O)c3ccccc3)C(=O)c3ccccc32)cc1 | 36.2% (active)
39 | CCOC(=O)c1cc(S(=O)(=O)NCCc2ccc(OC)c(OC)c2)cn1C | -0.521%
40 | O=C(C(Cc1ccccc1)n1cccc1)N1CCN(C2CCCCC2)CC1 (stereo not drawn) | 1.21%
41 | COc1ccc(N2CCN(C(=O)COc3ccc4c(C)cc(=O)oc4c3)CC2)cc1 | -4.41%
42 | Cc1cccc(NC(=S)Nc2ccc3cn[nH]c3c2)c1 | 3.44%
43 | Cc1cccc(OCc2ccc(C(=O)Nc3ccc(F)cc3)cc2)c1 | -2.68%
44 | COCc1cc(C)n(CC(=O)NCC2CCCO2)c(=O)c1C#N (stereo not drawn) | -0.67%
45 | CCOc1c(OC)cc(C2C(C#N)=C(N)Oc3n[nH]c(-c4ccncc4)c32)cc1OC (stereo not drawn) | 23.1%
46 | COc1cccc(CNC(=O)C2CCCN(c3ncnc4c3nc3n4CCCCC3)C2)c1 (stereo not drawn) | 3.28%
47 | Cc1oc2c(c1C(=O)N1CCOCC1)C(=O)c1ccccc1C2=O | 86% (active)
48 | O=C1c2cccc3c([N+](=O)[O-])ccc(c23)C(=O)N1CC1CCCO1 (stereo not drawn) | -70.4%

Row | Compound | inhibition
49 | CCCCCCNS(=O)(=O)c1ccccc1Br | 8.15%
50 | CC(=O)c1c(N2CCN(c3ccc(F)cc3)CC2)nc(=S)n(-c2ccccc2)c1C | -0.168%
51 | C[C@H](NC(=O)C1CCN(S(=O)(=O)c2ccccc2)CC1)C(=O)NCc1ccccc1 | 1.64%
52 | COc1cccc(Nc2nc(N)c([N+](=O)[O-])c(NCc3ccco3)n2)c1 | 9.57%
53 | CC(CO)(CO)NC(=O)c1ccc(=O)[nH]n1 | 0.0563%
54 | CCc1cc(CNC(=O)CC2C(=O)NCCN2Cc2ccccc2C(F)(F)F)on1 (stereo not drawn) | -0.415%
55 | COc1ccccc1OCCCCCCN1CCN(C)CC1 | -1.55%
56 | O=C(NCCCn1ccnc1)c1cc(Br)c(Br)s1 | -6.96%
57 | Cc1ccc(C(=O)N/N=C/c2cccc3ccccc23)cn1 | 0.625%
58 | CC(=O)c1sc(NC(=O)C2=NN(c3ccccc3)C(=O)CC2)nc1C | -1.59%
59 | Cc1csc(CN(C)C(=O)CC2C(=O)NCCN2CC(C)(C)C)n1 (stereo not drawn) | -5.7%
60 | O=C(O)c1cccc(S(=O)(=O)Nc2ccc(O)cc2Sc2nc3ccccc3s2)c1 | -3.82%
61 | CC/C(=N\NC(=O)c1c(C)nc2ccccn12)c1ccc(Cl)cc1 | -3.74%
62 | COc1cc(C(=S)N2CCOCC2)cc(OC)c1OC(=O)c1cc([N+](=O)[O-])cc([N+](=O)[O-])c1 | -0.59%
63 | C[n+]1ccc(C(=O)NCc2ccccc2)cc1 | 1.21%
64 | Cc1ccc(Nc2nc(CSc3nnc(-c4ccncc4)n3-c3ccccc3C)cs2)cc1 | 16.7%
65 | CNC(=O)COC(=O)c1cc(-c2ccc(OC)cc2)nc2ccccc12 | -2.37%
66 | O=C(CCN1C(=O)[C@@H]2Cc3ccccc3CN2C1=O)NCCc1ccccc1 | -9.37%
67 | CC1CCC(NC(=O)C2c3ccccc3C(=O)N2Cc2ccc3c(c2)OCO3)CC1 (stereo not drawn) | -1.41%
68 | COc1ccc(N2CCN(C(=O)C3CCN(S(=O)(=O)c4ccc(C)cc4)CC3)CC2)cc1 | -2.81%
69 | O=C(CSC1=NCCS1)Nc1nc(-c2ccccc2)cs1 | 37.4% (active)
70 | C=CCOc1c(Br)cc(/C=N\n2nnnc2N)cc1OC | 1.44%
71 | COc1ccc(C(=O)NC2CC(C)(C)NC(C)(C)C2)cc1OC | 0.554%
72 | CC(=O)O[C@]1(C(C)=O)CC[C@H]2[C@@H]3C=C(C)C4=CC(=O)CC[C@]4(C)[C@H]3CC[C@@]21C | 11%

Row | Compound | inhibition
73 | CC(=O)c1c(C)c[nH]c1C | 0.735%
74 | O=C(NCCc1ccccc1)Oc1ccc(Cl)cc1 | 6.61%
75 | Cc1ccc(SCC2=NNC(=O)C2)cc1 | 87.8% (active)
76 | CCN(CCNC(=O)C1=C(C)C(=O)OC12CCC(C)CC2)c1ccccc1 (stereo not drawn) | -9.04%
77 | CCN(CC)c1ccc([N+](=O)[O-])c2cccnc12 | 14.5%
78 | CC1=NNC(=O)C1CCC(=O)N/N=C\c1ccc(Cl)c(Cl)c1 (stereo not drawn) | 0.906%
79 | COc1ccc(/C=C2/C(=O)N(c3ccccc3)N=C2C)c(OC)c1 | 70% (active)
80 | S=c1[nH]nc(-c2ccc(Cl)cc2)n1CC1CCCO1 (stereo not drawn) | -1.85%
81 | C/C(=N\NC(=O)COc1ccc(C)cc1[N+](=O)[O-])c1ccc2c(c1)OCCO2 | 1.11%
82 | Cc1cccc(C)c1NC(=S)N(Cc1cccnc1)Cc1ccccc1Cl | 2.64%
83 | CCN(CC)CCNC(=O)c1sc2ncn(CC(=O)Nc3ccc(C)c(Cl)c3)c(=O)c2c1C | -0.641%
84 | CC(C)(C)OC(=O)c1c(N)n(CCCN2CCCC2=O)c2nc3ccccc3nc12 | -350%
85 | Cn1cc(CCC(=O)NC2CC2)c2ccccc21 | -0.418%
86 | C[C@]12C=CC(=O)C=C1CC[C@@H]1[C@@H]2C(=O)C[C@@]2(C)[C@H]1CC[C@]2(O)C(=O)CO | 1.39%
87 | COc1ccc2c(c1)C(=C(C#N)C#N)C(=O)N2CCc1ccccc1 | 61.5% (active)
88 | O=C(O)C1CCCN(CCC=C(c2ccccc2)c2ccccc2)C1 (stereo not drawn) | -1.43%
89 | O=C(CSc1nc2ccccc2c(=O)[nH]1)Nc1nc(-c2ccc(Br)cc2)cs1 | 1.49%
90 | COc1ccc(C(=O)NC2CC(C)(C)Cc3c2cnn3-c2ccccc2C)o1 (stereo not drawn) | 3.96%
91 | Cc1ccc(-c2nnc(Nc3ccc(C(=O)N(C)C)cc3)c3ccccc23)cc1S(N)(=O)=O | -0.54%
92 | CC1(N2CCOCC2)CC2(O)C(=[N+]1[O-])CCc1nonc12 (stereo not drawn) | 59.8% (active)
93 | COc1ccc(CCNC(=O)CCC(=O)NC2CCCCC2)cc1OC | -0.371%

— PubChem BioAssay AID2221 (Broad Institute, 2009)
